Measurements: PubChem BioAssay (NCATS)
Records with an inconclusive call do not appear. Calls of active or inactive are those of the source. The call rests on the fitted dose curve; in most records, active means well fitted curve in the direction sought with a large enough effect; inconclusive means small, poorly fitted or top-dose-only effect, or another doubt; inactive means no such curve, though single readings can be large; an effect the other way counts as inactive or inconclusive.

How the values were obtained:
[1] = U-118MG Cancer Cell Toxicity qHTS against the NCATS CANVASS Library (AID 1347351); settings: U-118MG viability, CellTiter-Glo luminescence, 72 h; series mostly up to 76 µM
Method in brief: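 Per well, 1000 cells; exposure 72 h with compound at 11 final concentrations; readout CellTiter-Glo luminescence.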

[2] = COV-362 Cancer Cell Toxicity qHTS against the NCATS CANVASS Library (AID 1347352); settings: COV-362 viability, CellTiter-Glo luminescence, 72 h; series mostly up to 76 µM
Method in brief: (§1)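 Cells were seeded at 1000 per well and allowed to settle 4 hours at 37 degrees C before pin transfer of compounds as an 11-point series. Viability was read by CellTiter-Glo luminescence after 72 hours' exposure.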

[3] = A2780 Cisplatin Sensitive Ovarian Cancer Cell Toxicity qHTS against the NCATS CANVASS Library (AID 1347353); settings: A2780 ovarian cancer viability, ATPLite luminescence, 72 h; at 91.4 µM (top of the series) unless noted; further: nearly all actives have a fitted effect of over 60% in size
Method in brief: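 A2780 cisplatin-sensitive cells (750 per well) were seeded, left 4 h at 37 °C, then pin-dosed in an 11-point series. After 72 h at 37 °C/5% CO2, viability was measured as ATPLite luminescence.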

[4] = UWB1.289-WTBRCA1 Cancer Cell Toxicity qHTS against the NCATS CANVASS Library (AID 1347354); settings: UWB1.289-WTBRCA1 viability, CellTiter-Glo luminescence, 72 h; series mostly up to 76 µM
Method in brief: as §1

[5] = HEK-293 Cancer Cell Toxicity qHTS against the NCATS CANVASS Library (AID 1347355); settings: HEK-293 viability, CellTiter-Glo luminescence, 72 h; series mostly up to 91.4 µM; further: nearly all actives have a fitted effect of over 65% in size
Method in brief: as §1

[6] = HPAF-II 24hr Apoptosis Induction qHTS against the NCATS CANVASS Library (AID 1347356); settings: HPAF-II caspase-3/7 Caspase-Glo luminescence; series mostly up to 91.4 µM
Method in brief: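 HPAF-II cells (500/well) in DMEM + 10% FBS were treated with an 11-point compound series for 24 hours at 37 degrees C. Caspase-3/7 activity was then read by Caspase-Glo DEVD luminescence after 15 min.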

[7] = HEK293 18hr Apoptosis Induction qHTS against the NCATS CANVASS Library (AID 1347357); settings: HEK293 caspase-3/7 Caspase-Glo luminescence; series mostly up to 91.4 µM
Method in brief: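 Cells seeded at 500/well in DMEM + 10% FBS. Compounds pinned, 11 concentrations. 18 h, 37 degrees C/5% CO2. Caspase-Glo 3/7 added, 15 min RT dark, luminescence read.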

[8] = HPAF-II 12hr Apoptosis Induction qHTS against the NCATS CANVASS Library (AID 1347358); settings: HPAF-II caspase-3/7 Caspase-Glo luminescence; series mostly up to 91.4 µM
Method in brief: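 HPAF-II cells (500/well, DMEM + 10% FBS) were exposed to compounds for 12 hours at 37 degrees C. Caspase-3/7 activity was then read by Caspase-Glo 3/7 luminescence after 15 min at room temperature.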

[9] = HEK293 24hr Apoptosis Induction qHTS against the NCATS CANVASS Library (AID 1347359); settings: HEK293 caspase-3/7 activation, Caspase-Glo luminescence; series mostly up to 91.4 µM
Method in brief: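 Caspase-3/7 activation measured as luminescence from the DEVD-based Caspase-Glo reagent, 15 min at room temperature, following 24-hour compound treatment of HEK293 cells.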

[10] = HPAF-II 18hr Apoptosis Induction qHTS against the NCATS CANVASS Library (AID 1347360); settings: HPAF-II caspase-3/7 luminescence; series mostly up to 91.4 µM
Method in brief: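 Seed HPAF-II cells at 500/well in DMEM + 10% FBS, pin-transfer compounds, incubate 18 hours at 37 degrees C/5% CO2, add Caspase-Glo 3/7 reagent, wait 15 min, read luminescence.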

[11] = HEK293 12hr Apoptosis Induction qHTS against the NCATS CANVASS Library (AID 1347361); settings: HEK293 caspase-3/7 Caspase-Glo luminescence; series mostly up to 91.4 µM
Method in brief: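 Cells are seeded, dosed with an 11-point compound series and incubated 12 hours. Caspase-3/7 activity is detected by luminescent DEVD-substrate reagent after 15 minutes at room temperature.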

[12] = system: NAD(P)H diaphorase (Clostridium kluyveri); assay: Diaphorse counterscreen qHTS: Assay Interference Panel against the NCATS CANVASS Library (AID 1347362); settings: Diaphorase enzyme, resazurin to resorufin fluorescence; series mostly up to 57.5 µM
Method in brief: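 Counterscreen for coupling-enzyme interference: resorufin fluorescence from resazurin/NADH turnover, read after 5 min at room temperature. Compounds were tested over an 11-point series after 15 min dark preincubation with diaphorase in PBS-Tween.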

[13] = target: Luciferin 4-monooxygenase (Photinus pyralis) (UniProt P08659); assay: Firefly luciferase counterscreen qHTS: Assay Interference Panel against the NCATS CANVASS Library (AID 1347363); settings: purified firefly luciferase, luminescence inhibition, 5 min; series mostly up to 57.5 µM
Method in brief: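 Luminescence inhibition readout: compounds (11-point qHTS) sat 15 min at room temperature with substrate mix (0.013 mM luciferin and ATP), then firefly luciferase was added and signal read 5 min later.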

[14] = KB-8-5-11 Cancer Cell Toxicity qHTS against the NCATS CANVASS Library (AID 1347364); settings: KB-8-5-11 MDR cells viability, CellTiter-Glo, 72 h; series mostly up to 91.4 µM; further: nearly all actives have a fitted effect of over 75% in size
Method in brief: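 KB-8-5-11 cells (500/well) in DMEM + 10% FBS were exposed to compounds in an 11-point qHTS series for 72 hr at 37C, 5% CO2. Viability was read by CellTiter-Glo luminescence.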

[15] = KB-3-1 Cancer Cell Toxicity qHTS against the NCATS CANVASS Library (AID 1347366); settings: KB-3-1 viability, CellTiter-Glo luminescence, 72 h; series mostly up to 91.4 µM; further: nearly all actives have a fitted effect of over 75% in size
Method in brief: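 Luminescence from CellTiter-Glo (10 min, room temperature) measured KB-3-1 viability after 72 hr compound exposure at 37C. Cells were seeded at 500/well and tested in an 11-point series.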

[16] = qHTS for ATAD5 Agonist screened against the NCATS CANVASS Library (AID 1347367); settings: HEK293T ATAD5-luciferase reporter, luminescence, 16 h; series mostly up to 91.4 µM;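 further: luciferase reporter driven by ATAD5 which rises upon DNA damage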
Method in brief: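 HEK293T-ATAD5 luc reporter; 2000 cells/well; 5hr settle; cpd 11-pt qHTS; 16hr 37C 5% CO2 dark; viability by CellTiter-Fluor (AFC fluorescence); then luciferase luminescence, 30min RT.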

[17] = G06 Cancer Cell Toxicity qHTS against the NCATS CANVASS Library (AID 1347368); settings: G06 dog glioma cells, viability ATP luminescence, 72 h; series mostly up to 91.4 µM; further: nearly all actives have a fitted effect of over 60% in size
Method in brief: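 G06 dog glioma cells seeded at 500 cells/well were exposed to compounds (11-point qHTS series) for 72 hr at 37C, 5% CO2; viability read as ATP content by CellTiterGlo luminescence.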

[18] = MCF7 Cancer Cell Toxicity qHTS against the NCATS CANVASS Library (AID 1347369); settings: MCF7 viability, ATP luminescence (CellTiter-Glo), 72 h; series mostly up to 91.3 µM
Method in brief: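 Cells seeded at 500/well, then compound pinned. Plates incubated 72 hr at 37C, 5% CO2. CellTiterGlo added; luminescence read.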

[19] = qHTS for ATAD5 Antagonist screened against the NCATS CANVASS Library (AID 1347370); settings: HEK293T-ATAD5-luc, 5-FUrd stimulated, luminescence, 16 h; series mostly up to 91.4 µM;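 further: HEK293T cells carrying an ATAD5 luciferase reporter co-treated with 10 µM 5-fluorouridine; nearly all actives have a fitted effect of over 65% in size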
Method in brief: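 HEK293T cells with a stably integrated ATAD5-controlled luciferase reporter were exposed to compounds (11-pt) alongside 10 uM 5-fluorouridine as ATAD5 stabilizer for 16hr at 37C. Viability was read by CellTiter-Fluor fluorescence, then ATAD5 by luminescence.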

[20] = SDT Cancer Cell Toxicity qHTS against the NCATS CANVASS Library (AID 1347365); settings: SDT dog glioma viability, ATP luminescence, 72 h; series mostly up to 91.4 µM;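 further: SDT canine glioma cells 500 per well in 1536 well plates; nearly all actives have a fitted effect of over 60% in size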
Method in brief: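 SDT canine glioma cells (500 cells/well) were exposed to compounds in an 11-point series for 72 hr at 37C, 5% CO2; viability was read as ATP content by CellTiterGlo luminescence.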

Measured: outcome

Luciferin 4-monooxygenase (Photinus pyralis), sequence (P08659 whole entry, looked up): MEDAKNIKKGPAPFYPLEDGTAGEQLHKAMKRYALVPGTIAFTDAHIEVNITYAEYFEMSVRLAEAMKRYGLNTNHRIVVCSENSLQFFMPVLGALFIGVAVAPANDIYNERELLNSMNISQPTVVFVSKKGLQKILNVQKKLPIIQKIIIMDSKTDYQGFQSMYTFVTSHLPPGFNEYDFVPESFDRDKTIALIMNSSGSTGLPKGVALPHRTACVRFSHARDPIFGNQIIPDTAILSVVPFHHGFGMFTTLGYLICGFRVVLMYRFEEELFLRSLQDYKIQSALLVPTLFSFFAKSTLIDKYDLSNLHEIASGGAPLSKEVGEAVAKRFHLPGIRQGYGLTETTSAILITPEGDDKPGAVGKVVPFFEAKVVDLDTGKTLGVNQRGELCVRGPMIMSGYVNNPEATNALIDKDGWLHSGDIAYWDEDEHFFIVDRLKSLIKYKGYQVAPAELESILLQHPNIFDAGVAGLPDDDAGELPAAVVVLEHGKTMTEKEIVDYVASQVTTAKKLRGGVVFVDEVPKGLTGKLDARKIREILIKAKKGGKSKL

COc1ccc2[nH]cc(CCN)c2c1
inactive: [1] | [2] | [3] inactive [at 46.1 µM] | [4] | [5] | [6] | [7] | [8] | [9] | [10] | [11] | [12] | [13] | [14] | [15] | [16] | [17] | [18] | [19]

O=C1C[C@@H]2OCC=C3CN4CC[C@]56c7ccccc7N1[C@H]5[C@H]2[C@H]3C[C@H]46
inactive: all assays above
